# Screens: PubChem BioAssay, National Center for Advancing Translational Sciences (NCATS)
# Six1-Eya2 blk = qHTS Assay for Inhibitors of the Six1/Eya2 Interaction. AID 651725, 2012. actives 0.56% (n = 360,000). AlphaScreen GST-Six1/His-Eya2 binding, biochemical; hits give low values. activity change, % (concentration not given with the values); in the data active means activity change below about -65%; inconclusive means mostly about -30% to -63%
#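 GST-Six1 + His-Eya2 (5X stock: 250/500 nM); Tris pH 8.0, 300 mM NaCl, 0.05% BSA, 0.02% Tween 20; GSH donor/Ni acceptor beads; 1 h 37 °C dark; AlphaScreen readout.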
# BAZ2B block = qHTS Assay for Inhibitors of BAZ2B; AlphaScreen BAZ2B-H3K14Ac peptide displacement; Potency, µM (top dose mostly 114 µM), hits mostly inhibitors; actives 4.4% (n = 360,000); further: nearly all actives have a fitted effect of over 60% in size
#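 BAZ2B 50 nM plus b-H3(5-23)K14Ac 50 nM, PBS pH 7.4/0.01% Tween-20, 30 min RT; compound added (max 110 uM), 30 min RT; streptavidin donor/Ni-chelate acceptor beads 10 ug/mL final, 20 min dark; AlphaScreen read.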
# CtBP-E1A blk = qHTS Assay for Inhibitors of the CtBP/E1A Interaction; CtBP / adenovirus E1A interaction (AlphaScreen); AlphaScreen GST-E1A/His-CtBP binding, 1536-well; hits give low values; activity change, % (test concentration not listed); actives 0.49% (n = 340,000); AID 651724, 2012; in the data active means activity change below about -65%; inconclusive means mostly about -30% to -63%
#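 GST-E1A and His-tagged CtBP (125 nM each as 5X stock) were preincubated with pin-transferred compound for 2 h at 37 °C in the dark, then glutathione donor and nickel acceptor beads were added for 1 h before AlphaScreen reading.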
# HP1b binding inh = HTS for Inhibitors of HP1-beta Chromodomain Interactions with Methylated Histone Tails; AlphaScreen HP1-beta / biotin-H3K9me3 peptide binding; actives 0.56% (n = 390,000); Potency, µM (highest dose often 114 µM), hits mostly inhibitors; AID 540317, 2011; further: nearly all actives have a fitted effect of over 70% in size
# Target sequence (P83916 whole entry, looked up): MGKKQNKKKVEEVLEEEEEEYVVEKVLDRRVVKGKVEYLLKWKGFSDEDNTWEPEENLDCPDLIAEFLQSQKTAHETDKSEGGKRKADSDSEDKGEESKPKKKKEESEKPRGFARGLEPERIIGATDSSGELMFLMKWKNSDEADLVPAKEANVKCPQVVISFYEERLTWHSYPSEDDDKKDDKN
#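 HP1-beta protein (50 nM final) preincubated 30 min at room temperature with biotinylated H3(1-18)K9me3 peptide (50 nM) in PBS pH 7.4, 0.01% Tween-20, then compound added for 30 min. AlphaScreen streptavidin donor/nickel chelate acceptor beads (10 ug/mL final), 30 min dark, luminescence read.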
# JMJD2A Tudor = qHTS Assay for Inhibitors of JMJD2A-Tudor Domain | Potency, µM (series often up to 114 µM), most hits filed as inhibitors | AID 504339, 2011 | actives 4.4% (n = 390,000) | AlphaScreen JMJD2A-Tudor / H3K4me3 peptide binding; further: nearly all actives have a fitted effect of over 50% in size
# G9a inh = qHTS Assay for Inhibitors of Histone Lysine Methyltransferase G9a; Histone-lysine N-methyltransferase EHMT2 (Homo sapiens), Q96KQ7; G9a H3K9 monomethylation, AlphaScreen, 2 h; Potency, µM (doses to about 102 µM), actives largely listed as inhibitors; actives 8.8% (n = 350,000); AID 504332, 2011; further: nearly all actives have a fitted effect of over 75% in size
# Target sequence (Q96KQ7 913-1193 limits assumed): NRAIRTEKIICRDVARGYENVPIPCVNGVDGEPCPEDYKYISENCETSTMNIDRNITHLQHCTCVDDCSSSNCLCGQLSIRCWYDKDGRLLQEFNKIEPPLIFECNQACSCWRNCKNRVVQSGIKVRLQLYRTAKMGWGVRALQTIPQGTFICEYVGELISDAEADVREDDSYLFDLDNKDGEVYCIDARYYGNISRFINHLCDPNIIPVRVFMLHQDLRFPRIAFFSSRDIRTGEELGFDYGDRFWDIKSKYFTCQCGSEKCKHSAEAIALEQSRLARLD
#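 Readings reflect AlphaScreen signal from monomethyl-H3K9 antibody detection. HMT at 20 nM; substrate b-H3K9 500 nM; cofactor SAM 20 uM; 2 h RT reaction; compounds tested as titrations in qHTS with 15 min preincubation.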
# Hits are given with their value; i = inactive; ? = inconclusive; nt = no result shown; ! = not confirmed by another sample; [ ] = remark or other dose. Hits are enriched below; roughly 10% of the tested compounds scored in any of these assays. Unless noted, the call rests on the fitted dose curve; in most records, active means well fitted inhibition curve with a large enough effect; inconclusive means small, poorly fitted or top-dose-only effect; inactive means no such curve, though single readings can be large or run the other way.
SMILES,Six1-Eya2 blk,BAZ2B block,CtBP-E1A blk,HP1b binding inh,JMJD2A Tudor,G9a inh
COc1ccc2oc(C(=O)OCC(=O)NCc3ccco3)c(C)c2c1,i,i,i,i,i,i[0.501 µM]
Cc1ccccc1CNC(=O)c1ccc2[nH]c(C)c(C)c2c1,nt,40µM,nt,i,50µM,?
Cc1nn(-c2ccccc2)nc1C(=O)Nc1cccc(C(=O)NC2CC2)c1,i,nt,i,nt,nt,nt
O=C(CN1C(=O)COc2ccc(S(=O)(=O)Nc3ccccc3)cc21)NCc1ccccc1Cl,nt,i,nt,i,i,?
CN(C)c1ccc(/C=N/Nc2ccc(-n3ccnc3)nn2)cc1,i,18µM,i,i,?,?
CC1(C)CC(=O)C(C=Nc2ccc3c(c2)OCO3)=C(O)C1,i,i,i,i,i,?
NS(=O)(=O)c1ccc(NC(=S)NCC2CCCO2)cc1 (stereo not drawn),i,i,i,?,i,11µM
S=C(Nc1ccc(Cl)cc1)Nc1ccc2c(c1)OCCO2,i,i,i,i,i,nt
COc1cc(C(=O)NC(=S)Nc2ccccc2N2CCOCC2)cc(OC)c1OC,i,40µM,i,i,?,14µM
C/C(=N/NC(=O)c1ccccn1)c1c[nH]c2ccccc12,i,50.1µM,nt,i,i,?
COc1ccc2c(c1)cc1c(=O)n(CC(=O)NC3CC3)nc(C)n12,nt,i,nt,i,i,i
CC(=O)C1=C(O)C(=O)N(c2ccc(S(=O)(=O)Nc3nccs3)cc2)C1c1ccc(F)cc1 (stereo not drawn),i,i,i,i,i,56µM
O=S(=O)(c1ccc(NC(=S)N2CCN(c3ccc(O)cc3)CC2)cc1)N1CCOCC1,i,nt,i,i,?,20µM
O=C(O)Cc1sc(Nc2ccccc2)nc1-c1ccccc1,nt,i,nt,i,i,?
CCN1CCN(c2ccc(S(=O)(=O)N3CCCCC3)cc2NC(=O)COc2ccc(Cl)c(C)c2)CC1,i,?,i,i,?,i[12.7 µM]
CCOc1ccc(C(=O)NCc2ccco2)cc1,i,?,i,i,i,i
COc1ccc(NC(=O)c2ccc(C#N)cc2)cc1NS(=O)(=O)c1ccc(F)cc1,i,i,i,i,i,8.9µM
CC(C)[C@H](NC(=O)OC(C)(C)C)c1cc(C(=O)N2CCOCC2)c(N)s1,i,nt,i,nt,nt,nt
Cn1cc(CCNC(=O)CC2C(=O)NCCN2CC(c2ccccc2)c2ccccc2)cn1 (stereo not drawn),i,i,i,i,i,13µM
O=C(Oc1ccc(C(=S)N2CCOCC2)cc1)c1cccc(Cl)c1,-80.0,i,i,?,i,44.7µM
CCCn1c(NCc2ccccn2)nc2ccccc21,i,56µM,i,i,20µM,5.6µM
CCOc1cccc(-c2nnc3sc(-c4cc(OC)c(OC)c(OC)c4)nn23)c1,i,i,i,i,i,79µM
Cc1ccnc2nc(C(=O)Nc3nc4ccccc4s3)nn12,i,i,i,i,16µM,i
CC(/C=N/Nc1nncc(=O)[nH]1)=C\c1ccccc1,i,i,i,i,i,i
CCOc1ccc(N(C(C)C(=O)NC2CCCCCC2)S(C)(=O)=O)cc1 (stereo not drawn),i,i,i,i,i,14µM
SMILES,Six1-Eya2 blk,BAZ2B block,CtBP-E1A blk,HP1b binding inh,JMJD2A Tudor,G9a inh
Nc1nccnc1C(=O)OCC(=O)NC1CCCc2ccccc21 (stereo not drawn),i,i,i,i,i,i[12.7 µM]
COc1cccc2sc(N(CCN(C)C)C(=O)c3ccc4c(c3)CCCC4)nc12,?,?,i,i,?,?
C#CCOCCOCCOCCNc1nc(N2CCN(C(=O)[C@H](CCC(=O)O)n3cc(C(N)Cc4ccc(O)cc4)nn3)CC2)nc(N2CCN(C(=O)[C@H](Cc3ccc(O)cc3)n3cc(C(N)CC(C)C)nn3)CC2)n1 (stereo partly drawn),nt,35µM,nt,nt,nt,?
CC(=O)n1c2ccccc2c2nc(NC(C)C)sc21,i,50µM,i,?,50µM,?
Cc1ccc(CN2C(=O)C(=O)c3cc(Br)cc(C)c32)cc1,nt,12.6µM,nt,12.6µM,25.1µM,11.2µM
CSc1ccc(C2NC(=O)c3c(sc4c3CCN(C)C4)N2)cc1 (stereo not drawn),i,i,i,i,?,40µM
Cc1cnc(=O)[nH]c1SCc1ccccc1F,i,i,nt,i,i,i
Cc1sc(NC(=O)CSc2n[nH]c(N)n2)c(C#N)c1C,i,nt,i,i,i,nt
C/C(=N/NS(=O)(=O)c1cc(C)ccc1C)c1ccc2c(c1)OCO2,i,i,i,i,i,i
O=C(Nc1ccnn1C1CCN(CC2CC=CCC2)CC1)c1ccccc1 (stereo not drawn),i,i,nt,i,i,i[12.7 µM]
Cc1[nH]c(=O)[nH]c(=O)c1/C=N\NC(=O)CCc1ccc(OC(C)C)cc1,nt,nt,nt,nt,nt,i
O=C1NC(c2cccc([N+](=O)[O-])c2)=CCN1c1ccccc1O,i,i,nt,i,i,19µM
Cc1cc(/C=N/NC(=O)c2cccc(F)c2)c(C)n1-c1ccccc1,i,i,nt,i,?,i
Cc1c(C(=O)NC(=S)Nc2ccc(NC(=O)c3cccs3)cc2)oc2ccccc12,i,50µM,i,i,i[11.4 µM],1.4µM
COc1ccc(CCN2CN(S(=O)(=O)c3ccccc3)c3nc4ccccc4nc32)cc1OC,i,i,i,i,i,32µM
O=C(N/N=C/c1cc([N+](=O)[O-])ccc1O)c1cc(-c2ccccc2)nc2ccccc12,?,32µM,i,i,?,?
O=C(Oc1ccc2c(c1)OCO2)C12CC3CC(CC(C3)C1)C2,i,i,nt,i,i,i
O=C(O)CCn1cc(/C=C2\NC(=S)N(c3ccccc3)C2=O)c(-c2ccc(Br)cc2)n1,i,nt,nt,i,?,20µM
O=C(NNc1cccc(Cl)c1)c1cccnc1Cl,i,i,nt,i,i,10µM
CC(C)N(Cc1ccccc1)C(=S)NC(=O)C1(C)CC1(Cl)Cl (stereo not drawn),i,i,i,i,i,i
Cc1cc2c(s1)c1cnn(Cc3ccc(S(C)(=O)=O)cc3)c(=O)c1n2C,nt,nt,nt,nt,i,nt
COCCCNCCOc1ccc(C(C)(C)c2ccccc2)cc1,i,?,i,i,18µM,20µM
O=C(Nc1ccc(Nc2ccccc2)cc1)Nc1ccccc1Cl,i,20µM,?,?,?,7.9µM
COC(=O)c1sc2nc(CSc3nc4ccc(C)cc4[nH]3)[nH]c(=O)c2c1C,i,i,i,i,i,?
O=C(CN1CCN(c2ccccc2O)CC1)Nc1ccc2c(c1)CCC2,i,i,i,i,?,70.8µM
COc1ccccc1NC(=O)/C=C\c1ccco1,i,?,i,i,i,39.8µM
